ROC1-CUL1 inh: inhibitors of human ROC1-CUL1 ubiquitin ligase activity; E3 ubiquitin-protein ligase RBX1 (Homo sapiens) + Cullin-1 (Homo sapiens), P62877+Q13616; in vitro K48 di-Ub FRET, acceptor:donor ratio, 45 min; inhibition, % at 10 µM; 140,000 compounds, 0.6% hits; AID 1347404, 2020; in the data active = inhibition above about 25%
* hit, by the source's call. Shown is part of a subset that was picked to be rich in hits.

What do the screens show for `COc1cccc(C2C3=C(N=c4s/c(=C/c5ccc(O)c(OC)c5)c(=O)n42)c2ccccc2CC3)c1` (stereo not given)?
ROC1-CUL1 inh: -4.0

How did O=c1ccc(Cl)cn1C/C=C/c1ccccc1 do in these assays?
ROC1-CUL1 inh: 3.6

Results for OC1c2ccccc2CCc2sccc21 (stereo not given) ?
ROC1-CUL1 inh: -2.5

How did Nc1ccc(-c2nnn(Cc3ccc(Cl)cc3)n2)cc1 do in these assays?
ROC1-CUL1 inh: 0.0

What do the screens show for `O=C(Cn1cnc2ccccc2c1=O)c1ccc(Cl)c(Cl)c1`?
ROC1-CUL1 inh: 1.6

Results for O=C1NN(c2ccc(I)cc2)C(=O)/C1=C\c1ccccc1O ?
ROC1-CUL1 inh: -6.5

What do the screens show for `Cc1nc(Nc2ccc(F)cc2)nc2c1C(=O)CC(c1ccco1)C2` (stereo not given)?
ROC1-CUL1 inh: 16.3

How did Cc1ccccc1N1C(=O)/C(=C/c2cc(Cl)cc(Cl)c2O)C(=O)NC1=S do in these assays?
ROC1-CUL1 inh: 7.1

Results for CCOc1ccc(S(=O)(=O)Nc2cc3c(C(=O)OC)c(COC)oc3c3ccccc23)cc1 ?
ROC1-CUL1 inh: 3.7

How did O=C1CS/C(=N\N=C\c2cc(I)cc(I)c2OCc2ccccc2)N1 do in these assays?
ROC1-CUL1 inh: 1.1

Results for CCOC(=O)c1cccc(-c2ccc(C(c3c(C)[nH][nH]c3=O)c3c(C)[nH][nH]c3=O)o2)c1 ?
ROC1-CUL1 inh: 39.3*

What do the screens show for `COc1ccccc1Oc1ncccc1CNCc1nc(C)c(C)nc1C`?
ROC1-CUL1 inh: -7.0

How did Cc1nc(NC(=O)NCCN2N=C(c3ccccc3)CCC2=O)n[nH]1 do in these assays?
ROC1-CUL1 inh: 5.7

What do the screens show for `CCCCCC1=NN2C(=N)/C(=C\c3ccc([N+](=O)[O-])o3)C(=O)N=C2S1`?
ROC1-CUL1 inh: 101.1*

How did COc1cccc2c1NC(=O)C(Cl)(Cl)C2=O do in these assays?
ROC1-CUL1 inh: -2.5

Results for COc1cc(C(=O)Oc2ccccc2C(C)=O)cc(OC)c1OC ?
ROC1-CUL1 inh: -6.3

What do the screens show for `CCn1c(=O)c2c(nc3n(CCO)c(C)c(C)n23)n(C)c1=O`?
ROC1-CUL1 inh: -2.9

How did COc1ccc(CNc2nc3c(-c4cccc(F)c4)nnn3c3ccccc23)cc1 do in these assays?
ROC1-CUL1 inh: 1.9

How did CCN(CC)c1ccc(/C=C2\C(=O)NC(=O)N(c3ccc(Br)c(C)c3)C2=O)cc1 do in these assays?
ROC1-CUL1 inh: -39.8

Results for O=C(/C=C/c1ccc2c(c1)OCO2)Sc1ccc(Cl)cc1 ?
ROC1-CUL1 inh: 0.0

How did COc1ccccc1CNc1c(F)c(F)c2nc3snc(C)c3cc2c1F do in these assays?
ROC1-CUL1 inh: 86.9*

What do the screens show for `CN=C1CC=CC=C(C(=O)/C=C/c2c(Cl)cccc2Cl)C1=O`?
ROC1-CUL1 inh: 22.8

How did Nc1nc(CSc2nnnn2Cc2ccccc2)nc(N2CCOCC2)n1 do in these assays?
ROC1-CUL1 inh: -7.0

How did Cc1nc(N2CCCC(NCc3c(F)cccc3F)CC2)nc2ccc(F)cc12 (stereo not given) do in these assays?
ROC1-CUL1 inh: -0.5

How did CN1C(=O)/C(=C/c2cc(Br)c(Sc3ccc(Cl)cc3)o2)C(=O)NC1=S do in these assays?
ROC1-CUL1 inh: 48.1*

Results for N=C1C(=O)c2c(N)cccc2C(=O)C1Br (stereo not given) ?
ROC1-CUL1 inh: 102.5*

Results for O=C(Nc1ccc(S(=O)(=O)Nc2ccc(Cl)nn2)cc1)c1ccc(COc2cccc(Cl)c2)o1 ?
ROC1-CUL1 inh: 14.2

What do the screens show for `CC(C)C(NC(=O)c1ccc(F)cc1)c1nnc(SCC(=O)Nc2ccc3ccccc3c2)n1C` (stereo not given)?
ROC1-CUL1 inh: 6.1

How did Cc1cn2cc(CNc3ccc(-c4nc(C5CC5)no4)cn3)nc2s1 do in these assays?
ROC1-CUL1 inh: 2.8

What do the screens show for `O=C(Nc1ccc2cc3ccc(NC(=O)c4ccc(=O)oc4)cc3nc2c1)c1ccc(=O)oc1`?
ROC1-CUL1 inh: 39.8*

How did O=C(O)c1cccc(-n2cccc2/C=C2\SC(=O)N(Cc3ccccc3F)C2=O)c1 do in these assays?
ROC1-CUL1 inh: 8.2

What do the screens show for `COc1ccccc1OCC(=O)Nc1cccc(C(=O)c2ccc(C)c(C)c2)c1`?
ROC1-CUL1 inh: -8.6

How did CCc1ccc(S(=O)(=O)Nc2cc(SCC(=O)O)c(O)c3ccccc23)cc1 do in these assays?
ROC1-CUL1 inh: 107.6*

How did COc1cc(C=Nc2ccc(N3CCNCC3)cc2)ccc1OC(=O)c1ccc([N+](=O)[O-])cc1 do in these assays?
ROC1-CUL1 inh: -2.1

How did C/C(=N\NC(=O)c1cccc(COc2ccc3c(c2)CCC3)c1)c1ccc(O)cc1 do in these assays?
ROC1-CUL1 inh: -5.0

Results for O=C(O)c1ccc(N2C(=O)c3cccc4c([N+](=O)[O-])ccc(c34)C2=O)cc1O ?
ROC1-CUL1 inh: -9.0

Results for CC(=O)c1ccccc(OC(=O)c2ccccc2)c1=O ?
ROC1-CUL1 inh: 81.0*

How did COc1cccc(/C=C2\SC(=Nc3cccc(Cl)c3C)NC2=O)c1OCC(=O)O do in these assays?
ROC1-CUL1 inh: 2.0

How did COc1cc(OC)c(/C=C2\SC(=O)N(Cc3ccc(F)cc3)C2=O)cc1Br do in these assays?
ROC1-CUL1 inh: -7.3

What do the screens show for `Cn1c(SCC(=O)Nc2ccc3nc(SCC(=O)NC(C)(C)C)sc3c2)nc2sc3c(c2c1=O)CCCC3`?
ROC1-CUL1 inh: -5.3

How did O=C1C(=O)N(c2ccc(Cl)cc2)C(=S)N1c1ccccc1 do in these assays?
ROC1-CUL1 inh: -5.0

Results for O=C(CC1SCCNC1=O)Nc1ccc(Cl)c(C(F)(F)F)c1 (stereo not given) ?
ROC1-CUL1 inh: -3.9

Results for O=C(CN1CCOCC1)N/N=C\c1ccc(OCc2cccc(F)c2)cc1 ?
ROC1-CUL1 inh: 10.4

Results for Cc1cccc(NC(=O)CCn2nc(C)c3c(C)n(-c4ccccc4)nc3c2=O)c1C ?
ROC1-CUL1 inh: -3.6

Results for O=C(/C=C/c1c(Cl)cccc1Cl)Nc1ncccn1 ?
ROC1-CUL1 inh: -2.8

What do the screens show for `CC1(C(=O)n2ncnc2N)CC1(Br)Br` (stereo not given)?
ROC1-CUL1 inh: -7.8

How did CC(C)Oc1cccc(C(=O)N2CCN(S(C)(=O)=O)CC2)c1 do in these assays?
ROC1-CUL1 inh: -0.9

Results for CC(C)CCN1CC[C@@H](N2CCN(CCc3ccccc3)CC2)[C@H](O)C1 ?
ROC1-CUL1 inh: -2.4

Results for COC(=O)[C@H]1CC2C(=O)C=C(c3ccccc3)C1N2C (stereo not given in full) ?
ROC1-CUL1 inh: 39.5*

What do the screens show for `CCCC(=O)Nc1ccc(Br)cc1F`?
ROC1-CUL1 inh: 6.8

How did COc1ccc2cccc(/C=C3\C(=O)NN(c4ccc(Cl)c(Cl)c4)C3=O)c2c1 do in these assays?
ROC1-CUL1 inh: 7.8

Results for COc1c(Cl)cc2c(c1Cl)NC(=O)C(Cl)(Cl)C2=O ?
ROC1-CUL1 inh: 45.5*

Results for CCOCc1nn2c(Cc3ccccc3)nnc2s1 ?
ROC1-CUL1 inh: 4.9

Results for O=C1NN(c2ccc(Cl)cc2)C(=O)/C1=C/c1ccc(Cl)cc1 ?
ROC1-CUL1 inh: 46.1*

What do the screens show for `C=CCn1c(SCC(=O)Nc2sc(C(=O)OCC)c(C)c2C(=O)OCC)nc2scc(-c3ccco3)c2c1=O`?
ROC1-CUL1 inh: 7.8

How did CC1(C)CC(=O)CC(=NCC2c3ccccc3CCN2C(=S)NC2CCCC2)C1 (stereo not given) do in these assays?
ROC1-CUL1 inh: 10.2

Source: PubChem
